Measurements published in PubChem BioAssay AID1159580 (chemical genetic matrix, 2015).
The campaign covered roughly 5,500 compounds. About 2,000 (36%) were called active. Another 18% or so got no clear call; they are omitted. No stated cut-off is given here; in the data, active means normalized growth mostly below about 0.91 (no sharp cut-off); inconclusive means no clear call, values can overlap the other calls; inactive means mostly above about 0.92. Some of the results follow.

Test: chemical genetic growth profiling, strain panel (AID 1159580);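 further: tested at 20 µM; growth read once vehicle control cultures reached saturation at 30 °C; 1 = growth at the plate median or of vehicle wells; lower values mean less growth of the strain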
Details: growth OD

Measured: normalized growth

COc1ccc2c(c1)CCC1C2CCC2(C)C1C[C@@H](O)C2O (stereo not given in full)
active: S. cerevisiae deletion strains, locus YLR262C, strain YPT6 (second series), active compounds read low 0.755 | S. cerevisiae deletion strains, locus YLR320W, strain mms22, active compounds read low 0.876 | S. cerevisiae deletion strains, locus YNL071W, strain lat1, active compounds read low 0.833
inactive: S. cerevisiae deletion strains, locus YJL187C, strain SWE1, active compounds read low 0.991 | S. cerevisiae deletion strains, locus YJR043C, strain POL32, active compounds read low 0.999 | S. cerevisiae deletion strains, locus YJR075W, strain HOC1, active compounds read low 0.982 | S. cerevisiae deletion strains, locus YKL009W, strain mrt4, active compounds read low 0.948 | S. cerevisiae deletion strains, locus YKL068W, active compounds read low 1 | S. cerevisiae deletion strains, locus YKL085W, strain MDH1 (second series), active compounds read low 0.997 | S. cerevisiae deletion strains, locus YKL085W, strain MDH1, active compounds read low 0.997 | S. cerevisiae deletion strains, locus YKL160W, strain elf1, active compounds read low 0.958 | S. cerevisiae deletion strains, locus YKL190W, strain CNB1, active compounds read low 1.01 | S. cerevisiae deletion strains, locus YKR001C, strain vps1, active compounds read low 0.956 | S. cerevisiae deletion strains, locus YKR026C, strain gcn3, active compounds read low 0.994 | S. cerevisiae deletion strains, locus YKR091W, strain srl3, active compounds read low 0.997 | S. cerevisiae deletion strains, locus YLL001W, strain dnm1, active compounds read low 0.966 | S. cerevisiae deletion strains, locus YLL026W, active compounds read low 0.974 | S. cerevisiae deletion strains, locus YLL041C, strain sdh2, active compounds read low 0.982 | S. cerevisiae deletion strains, locus YLR027C, strain aat2, active compounds read low 0.974 | S. cerevisiae deletion strains, locus YLR039C, strain RIC1, active compounds read low 0.947 | S. cerevisiae deletion strains, locus YLR058C, strain SHM2, active compounds read low 1 | S. cerevisiae deletion strains, locus YLR102C, strain apc9, active compounds read low 0.99 | S. cerevisiae deletion strains, locus YLR221C, strain rsa3, active compounds read low 0.929 | S. cerevisiae deletion strains, locus YLR258W, strain gsy2, active compounds read low 0.965 | S. cerevisiae deletion strains, locus YLR262C, strain YPT6, active compounds read low 0.943 | S. cerevisiae deletion strains, locus YLR268W, strain sec22, active compounds read low 0.973 | S. cerevisiae deletion strains, locus YLR330W, strain CHS5, active compounds read low 1.01 | S. cerevisiae deletion strains, locus YLR342W, strain FKS1 (second series), active compounds read low 0.912 | S. cerevisiae deletion strains, locus YLR342W, strain FKS1, active compounds read low 0.947 | S. cerevisiae deletion strains, locus YLR357W, strain rsc2, active compounds read low 0.987 | S. cerevisiae deletion strains, locus YLR370C, strain arc18, active compounds read low 1 | S. cerevisiae deletion strains, locus YLR371W, strain rom2, active compounds read low 0.985 | S. cerevisiae deletion strains, locus YLR384C, strain iki3, active compounds read low 1.01 | S. cerevisiae deletion strains, locus YLR418C, strain cdc73, active compounds read low 0.894 | S. cerevisiae deletion strains, locus YML016C, strain PPZ1, active compounds read low 1.01 | S. cerevisiae deletion strains, locus YML032C, strain rad52, active compounds read low 0.972 | S. cerevisiae deletion strains, locus YML120C, strain ndi1, active compounds read low 0.998 | S. cerevisiae deletion strains, locus YML124C, strain tub3, active compounds read low 0.998 | S. cerevisiae deletion strains, locus YMR058W, strain fet3, active compounds read low 0.968 | S. cerevisiae deletion strains, locus YMR078C, strain ctf18, active compounds read low 0.992 | S. cerevisiae deletion strains, locus YMR125W, strain sto1, active compounds read low 1.01 | S. cerevisiae deletion strains, locus YMR129W, active compounds read low 1.01 | S. cerevisiae deletion strains, locus YMR205C, strain PFK2, active compounds read low 0.964 | S. cerevisiae deletion strains, locus YMR223W, strain ubp8, active compounds read low 0.965 | S. cerevisiae deletion strains, locus YMR231W, strain pep5, active compounds read low 0.998 | S. cerevisiae deletion strains, locus YMR307W, strain GAS1, active compounds read low 0.782 | S. cerevisiae deletion strains, locus YNL067W, strain RPL9B, active compounds read low 0.979 | S. cerevisiae deletion strains, locus YNL128W, strain TEP1, active compounds read low 0.992 | S. cerevisiae deletion strains, locus YNL209W, strain ssb2, active compounds read low 1 | S. cerevisiae deletion strains, locus YNL233W, strain BNI4, active compounds read low 0.989 | S. cerevisiae deletion strains, locus YNL248C, strain rpa49, active compounds read low 0.979 | S. cerevisiae deletion strains, locus YNL250W, strain rad50, active compounds read low 0.983 | S. cerevisiae deletion strains, locus YNL271C, strain bni1, active compounds read low 0.983 | S. cerevisiae deletion strains, locus YNL298W, strain CLA4, active compounds read low 0.966 | S. cerevisiae deletion strains, locus YNL307C, strain MCK1, active compounds read low 0.967 | S. cerevisiae deletion strains, locus YNL322C, strain KRE1 (second series), active compounds read low 1.01 | S. cerevisiae deletion strains, locus YNR049C, strain mso1, active compounds read low 1.01 | S. cerevisiae deletion strains, locus YNR052C, strain pop2, active compounds read low 0.987 | S. cerevisiae deletion strains, locus YOL006C, strain TOP1, active compounds read low 0.902 | S. cerevisiae deletion strains, locus YOL012C, strain htz1 0.926 | S. cerevisiae deletion strains, locus YOL147C, strain pex11, active compounds read low 1 | S. cerevisiae deletion strains, locus YOR001W, strain rrp6, active compounds read low 0.986 | S. cerevisiae deletion strains, locus YOR061W, strain CKA2, active compounds read low 1.01 | S. cerevisiae deletion strains, locus YOR069W, strain VPS5, active compounds read low 1.01 | S. cerevisiae deletion strains, locus YOR070C, strain gyp1, active compounds read low 0.998 | S. cerevisiae deletion strains, locus YOR080W, strain dia2, active compounds read low 1 | S. cerevisiae deletion strains, locus YOR083W, strain WHI5, active compounds read low 0.914 | S. cerevisiae deletion strains, locus YOR106W, strain vam3, active compounds read low 0.916 | S. cerevisiae deletion strains, locus YOR136W, strain idh2, active compounds read low 0.997 | S. cerevisiae deletion strains, locus YOR144C, strain elg1, active compounds read low 0.995 | S. cerevisiae deletion strains, locus YOR184W, strain ser1, active compounds read low 0.945 | S. cerevisiae deletion strains, locus YOR265W, strain rbl2, active compounds read low 0.999 | S. cerevisiae deletion strains, locus YOR270C, strain vph1, active compounds read low 1.11 | S. cerevisiae deletion strains, locus YOR290C, strain snf2, active compounds read low 0.94 | S. cerevisiae deletion strains, locus YOR316C, strain cot1, active compounds read low 0.991 | S. cerevisiae deletion strains, locus YPL051W, strain arl3, active compounds read low 0.941 | S. cerevisiae deletion strains, locus YPL078C, strain atp4, active compounds read low 0.929 | S. cerevisiae deletion strains, locus YPL106C, strain sse1, active compounds read low 1.03 | S. cerevisiae deletion strains, locus YPL240C, strain hsp82, active compounds read low 1.01 | S. cerevisiae deletion strains, locus YPR119W, strain clb2, active compounds read low 0.991 | S. cerevisiae deletion strains, locus YPR141C, strain kar3, active compounds read low 0.993 | S. cerevisiae deletion strains, locus YPR163C, strain tif3, active compounds read low 0.985 | S. cerevisiae deletion strains, locus YPR167C, strain met16, active compounds read low 0.991 | S. cerevisiae deletion strains, strain wtn01, active compounds read low 0.978 | S. cerevisiae strains, strain wild type, active compounds read low 1.01
